The source of these data is PubChem BioAssay (EPA / NIEHS).

Records with an inconclusive call do not appear. The source made the active and inactive calls. How the source made its calls: active means hit-call score of the fitted dose curve at least 0.9, where 1 is the maximum; inconclusive means response in the unintended direction; inactive means score below 0.9.

Read-out in the assay: sulfotransferase (SULT2A), SULT2A1 (gene 6822)
Description: CLD_SULT2A_6hr: CellzDirect (CLD) Gene Expression Assay for sulfotransferase (SULT2A) at 6 hours (AID 2283669).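 Further: hits raise transcript level above the DMSO vehicle baseline.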 Here is the method:
CLD_6hr is a cell-based, multiplexed-readout assay that uses hepatocyte, a human liver primary cell, with measurements taken at 6 hours after chemical dosing in a 96-well plate.CLD_SULT2A_6hr is one of 16 assay component(s) measured or calculated from the CLD_6hr assay. It is designed to make measurements of mRNA induction, a form of inducible reporter, as detected with chemiluminescence signals by Quantitative Nuclease Protection Assay (qNPA) technology.Data from the assay component CLD_SULT2A_6hr was analyzed at the endpoint, CLD_SULT2A_6hr, in the positive analysis fitting direction relative to DMSO as the negative control and baseline of activity. Using a type of inducible reporter, gain-of-signal activity can be used to understand changes in the reporter gene as they relate to the gene SULT2A1. Furthermore, this assay endpoint can be referred to as a primary readout. To generalize the intended target to other relatable targets, this assay endpoint is annotated to the transferase intended target family, where subfamily is sulfotransferase.
Human hepatocyte cultures were treated daily for two consecutive days with fresh dosing solutions containing appropriate concentrations of the 320 ToxCast chemicals (chemical identities were blinded to CellzDirect and other ToxCast collaborators), vehicle control (0.2% DMSO), and positive control inducers as summarized in Table 1. Due to the large number of treatment groups and chemicals examined, the ToxCast chemicals were divided into two groups (spanning two independent cultures of hepatocytes from separate donor preparations (Hu778: ToxCast plates 1 and 2; Hu776: ToxCast plates 3 and 4). Each preparation of human hepatocyte cultures was treated with respective vehicle control, medium only control, set of six positive controls/reference chemicals for the five hepatic receptor pathways, and a subset of eight of the ToxCast chemicals (indoxacarb, pyrithiobac-sodium, norflurazon, cyhalofop-butyl, methomyl, thiram, acetochlor, and propiconazole). These replicate data, coupled with internal replicates designed within the blinded ToxCast chemical library, provided additional data to evaluate interindividual differences between hepatocyte preparations and their potential impact on chemical profiles.Cell morphology and integrity were evaluated using phase-contrast microscopy as an indicator of hepatocyte cell health (Tyson & Green, 1987). Cultures for each treatment group (i.e., media, vehicle [0.2% DMSO], positive control inducers [multiple concentrations], and the ToxCast chemicals [multiple concentrations]) were observed and cell morphology was assessed relative to vehicle control cultures at each harvest time point (0, 6, 24, or 48 h). […] Images were evaluated at the conclusion of the study to assess changes in cell integrity and account for the effects of chemical exposure on uncharacteristic changes in concentration-dependent gene expression profiles. The results from these determinations of apparent cytotoxicity were annotated (yes/no) alongside the corresponding qNPA data for reference.At the conclusion of each treatment period, hepatocyte cultures (96-well) were washed with 1 volume of HBSS, lysed by addition of 25 ul ArrayPlate lysis buffer (HTG, Tucson, AZ), and 70 ul/well of Denaturation Oil, denatured by incubation at 95C for 10 min, and frozen at approximately -70C until analysis by nuclease protection assay (qNPA) (Roberts et al., 2007). For qNPA analysis, cell lysates were thawed at 50C for approximately 30 min, qNPA probes were added, and samples were incubated at 95C for 10 min to begin the detection process by denaturing the target RNA, dissociating the duplexes and secondary structure hybridization. At the conclusion of the hybridization period, S1 nuclease reagent was added to each sample to digest all nonprotected nucleotides at 50C for 60-90 min. […]
Regarding `CCOc1nc(NC)nc(NC(=O)NS(=O)(=O)c2ccccc2C(=O)OC)n1`, the result was inactive.
As for `COP(=S)(OC)Oc1ccc([N+](=O)[O-])cc1`, the result was inactive.
For `CC(C)N(C(=O)COc1nnc(C(F)(F)F)s1)c1ccc(F)cc1`, the call was inactive.
Regarding `O=S1OCC2C(CO1)C1(Cl)C(Cl)=C(Cl)C2(Cl)C1(Cl)Cl` (configuration not stated), the call was inactive.
For the compound `CC(C)(C)C(O)C(Oc1ccc(Cl)cc1)n1cncn1` (configuration not stated), the compound was called inactive.
As to `CCCN(CCC)c1c([N+](=O)[O-])cc(C(F)(F)F)cc1[N+](=O)[O-]`, the compound was classed as inactive.
With `O=C(Nc1ccccc1)Nc1cnns1`, the compound was called inactive.
For `Cc1cc(C)nc(NC(=O)NS(=O)(=O)c2ccccc2C(=O)OC2COC2)n1`, the compound was called inactive.
On to `CCc1ccc(C(=O)NN(C(=O)c2cc(C)cc(C)c2)C(C)(C)C)cc1`, for which the compound was called inactive.
As for `CCOC1Oc2ccc(OS(C)(=O)=O)cc2C1(C)C` (configuration not stated), the compound was called inactive.
Take `CCC(C)(NC(=O)c1cc(Cl)c(C)c(Cl)c1)C(=O)CCl` (configuration not stated): the result was inactive.
Same read-out and setting: as for `CCC(C)Nc1c([N+](=O)[O-])cc(C(C)(C)C)cc1[N+](=O)[O-]` (configuration not stated), the entry is “inactive”; as for `O=[N+]([O-])/N=C1\NCCN1Cc1ccc(Cl)nc1`, “inactive”; as for `CCN(CC)C(=O)SCc1ccc(Cl)cc1`, “inactive”.
Turning to `COC(=O)c1ccccc1CS(=O)(=O)NC(=O)Nc1nc(OC)cc(OC)n1`, the compound was classed as inactive.
Take `O=S(=O)(O)C(F)(F)C(F)(F)C(F)(F)C(F)(F)C(F)(F)C(F)(F)C(F)(F)C(F)(F)F`: the outcome was inactive.
In the case of `COc1cc(OC)nc(NC(=O)NS(=O)(=O)c2cc(NC=O)ccc2C(=O)N(C)C)n1`, the compound was called inactive.
Regarding `CCCN(CCOc1c(Cl)cc(Cl)cc1Cl)C(=O)n1ccnc1`, the result was inactive.
Same read-out and setting: as for `CCOCN(C(=O)CCl)c1c(C)cccc1CC`, the entry is “inactive”.
With `COC(=O)c1ccccc1S(=O)(=O)NC(=O)N(C)c1nc(C)nc(OC)n1`, the compound was called inactive.
On the same count and under the same terms, in the case of `Cc1[nH]c(=O)n(C(C)(C)C)c(=O)c1Cl` it was “inactive”; in that of `CC1(c2ccc(Oc3ccccc3)cc2)OC(=O)N(Nc2ccccc2)C1=O` (configuration not stated), “inactive”.
With `COP(=S)(OC)Oc1ccc(SC)c(C)c1`, the compound was classed as inactive.
Take `CNC(=O)Oc1ccccc1OC(C)C`: the call was inactive.
Take `CC[C@H](C)[C@H]1O[C@]2(C=C[C@@H]1C)C[C@@H]1C[C@@H](C/C=C(\C)[C@@H](O[C@H]3C[C@H](OC)[C@@H](O[C@H]4C[C@H](OC)[C@@H](O)[C@H](C)O4)[C@H](C)O3)[C@@H](C)/C=C/C=C3\CO[C@@H]4[C@H](O)C(C)=C[C@@H](C(=O)O1)[C@]34O)O2` (tested in a mixture with another compound): the result was inactive.
On the same count and under the same terms, as for `CNC(=O)/C=C(\C)OP(=O)(OC)OC`, the entry is “inactive”.
As for `N#Cc1c(Cl)c(Cl)c(Cl)c(C#N)c1Cl`, the AC50 was 33.5 µM (active).
Consider `O=C(O)CCCOc1ccc(Cl)cc1Cl`, for which the call was inactive.
The same measure, in the same setting: as for `CC(C)(C)C(O)/C(=C\c1ccc(Cl)cc1Cl)n1cncn1` (configuration not stated), the entry is “inactive”; as for `N#CN`, “inactive”; as for `ClC1C(Cl)C(Cl)C(Cl)C(Cl)C1Cl` (configuration not stated), “inactive”.
Regarding `CC1(C)C(C=C(Cl)Cl)C1C(=O)OC(C#N)c1ccc(F)c(Oc2ccccc2)c1` (configuration not stated), the outcome was inactive.
Regarding `CN1CSC(=S)N(C)C1`, the compound was classed as inactive.
Consider `CNC(=O)Oc1cccc(N=CN(C)C)c1`, for which the call was inactive.
Take `O=C(NC(=O)c1c(F)cccc1F)Nc1ccc(OC(F)(F)C(F)OC(F)(F)F)c(Cl)c1` (configuration not stated): the call was inactive.
As to `C[C@H]1[C@H](c2ccc(Cl)cc2)SC(=O)N1C(=O)NC1CCCCC1`, the result was inactive.
Take `Clc1ccccc1-c1nnc(-c2ccccc2Cl)nn1`: the compound was called inactive.
